Measured values as given in PubChem BioAssay (Tox21).
“And” between values parts separate entries of the source, which are not always exact repeats. Identical values can stand only once. Records with an inconclusive call do not appear. A structure can be active in one record and inactive in another. The source made the active and inactive calls. Unless noted, the call rests on the fitted dose curve.

How the values were obtained:
[1] = qHTS assay to identify small molecule agonists of the vitamin D receptor (VDR) signaling pathway - cell viability counter screen (AID 743224; active means well fitted curve in the direction sought with a large enough effect in the repeat runs; an effect the other way counts as inactive or inconclusive; further: nearly all actives have a fitted effect of over 50% in size; further: potency means the concentration at half of the fitted maximal effect)
Method in brief: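 Counter screen run in the same wells as the VDR-bla reporter assay: CellTiter-Glo luminescence, 30 min at room temperature, after 16 h compound treatment at 37C of cells pre-plated for 4 h.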

[2] = qHTS assay to identify small molecule antagonists of the vitamin D receptor (VDR) signaling pathway - cell viability counter screen (AID 743225; active means well fitted curve in the direction sought with a large enough effect in the repeat runs; an effect the other way counts as inactive or inconclusive; further: nearly all actives have a fitted effect of over 50% in size)
Method in brief: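 Compounds were pinned onto VDR-bla HEK 293T cells together with 1-alpha,25-dihydroxyvitamin D3 at 3 nM final. After 16 h at 37C and 5% CO2 plus the reporter readout, cell viability was measured by CellTiter-Glo luminescence (30 min, room temperature).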

[3] = qHTS assay to identify small molecule agonists of the NFkB signaling pathway (AID 1159509; active means well fitted curve in the direction sought with a large enough effect in the signal ratio in the repeat runs, not every such curve was filed as active; the % refers to the signal ratio; further: series mostly up to about 61 µM)
Method in brief: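 Beta-lactamase reporter assay run in quantitative high-throughput format on an NF-kB-responsive ME-180 line, with 5 hr compound treatment and a FRET-based blue/green fluorescence readout.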

[4] = qHTS assay to identify small molecule agonists of the NFkB signaling pathway - cell viability counter screen (AID 1159515); further: series mostly up to about 61 µM; nearly all actives have a fitted effect of over 55% in size
Method in brief: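 Read by CellTiter-Glo luminescence (30 min, room temperature) in the wells also used for the beta-lactamase FRET read. ME-180 NFkB-bla cells at 2,000 per well were plated overnight, then exposed to compound for 5 hr at 37 C.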

[5] = qHTS assay to identify small molecule agonists of the endoplasmic reticulum stress response signaling pathway (AID 1159516; active means well fitted activation curve with a large enough effect in the signal ratio in the repeat runs, not every such curve was filed as active; the % refers to the signal ratio)
Method in brief: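 Ratiometric FRET readout (405 nm excitation; 460 and 530 nm emission) of a beta-lactamase gene driven by the ER stress response element, after 2 hr substrate loading. HeLa ESRE-bla cells were seeded overnight and treated with compounds for only 5 hr at 37 C.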

[6] = qHTS assay to identify small molecule agonists of the endoplasmic reticulum stress response signaling pathway - cell viability counter screen (AID 1159517); further: nearly all actives have a fitted effect of over 50% in size; further: potency means the concentration at half of the fitted maximal effect
Method in brief: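 Cytotoxicity of test compounds toward ESRE-bla HeLa cells was assessed after 5 hr exposure. The luminescent CellTiter-Glo signal was measured 30 min after reagent addition.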

[7] = qHTS assay to identify small molecule antagonists of the retinoid-related orphan receptor gamma (ROR-gamma) signaling pathway - cell viability counter screen (AID 1159520; active means well fitted curve in the direction sought with a large enough effect in the repeat runs; an effect the other way counts as inactive or inconclusive; further: nearly all actives have a fitted effect of over 50% in size)
Method in brief: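 Tet-on ROR gamma CHO cells (1,000/well) were plated 4 hr, given compounds in DMSO for 2 hr at 37 C, then induced with 1 uM final doxycycline for 16 hr. Viability was read as ATP by CellTiter-Glo luminescence after 30 min.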

[8] = molecular target: Nuclear receptor ROR-gamma (Homo sapiens) (UniProt P51449); assay: qHTS assay to identify small molecule antagonists of the retinoid-related orphan receptor gamma (ROR-gamma) signaling pathway (AID 1159521; active means well fitted curve in the direction sought with a large enough effect in the repeat runs; an effect the other way counts as inactive or inconclusive; further: nearly all actives have a fitted effect of over 50% in size; further: potency means the concentration at half of the fitted maximal effect)
Method in brief: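 Test compounds were applied to Tet-on RORγ CHO cells 2 h ahead of doxycycline hyclate (1 uM final). Luciferase reporter activity was quantified by luminescence after 16 h at 37 C and 5% CO2.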

[9] = qHTS assay to identify small molecule agonists of the AP-1 signaling pathway - cell viability counter screen (AID 1159525); further: nearly all actives have a fitted effect of over 55% in size
Method in brief: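 Each titration point was normalised to DMSO and tetra n-octyl ammonium bromide controls. The read was Cell Titer Glo luminescence after 30 min at RT, following 5 h compound exposure of ME-180 AP-1-bla cells at 37 °C.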

[10] = qHTS assay to identify small molecule agonists of the AP-1 signaling pathway (AID 1159526)

Measured: Potency

Nc1ccc(-c2ccccc2)cc1
inactive: all assays above

Oc1cc(Cl)ccc1Cl
not listed: [2]
inactive: all other assays above

c1ccc(-c2cccc(-c3ccccc3)c2)cc1
inactive: all assays above

CCC(=O)O[C@H]1CC[C@H]2[C@@H]3CCC4=CC(=O)CC[C@]4(C)[C@H]3CC[C@]12C
48.6 µM (active) and inactive: [8]
active: [6] 54.9 µM and 21.3 µM
12.3 µM (active) and inactive: [1]
not listed: [2]
inactive: all other assays above

C#C[C@]1(O)CC[C@H]2[C@@H]3CCC4=CC(=O)CC[C@]4(C)[C@H]3CC[C@@]21C
not listed: [2]
inactive: all other assays above

CCC(C)c1ccc(O)cc1 (centres undefined)
not listed: [2]
inactive: all other assays above

O=S(=O)(Oc1ccc(Cl)cc1)c1ccc(Cl)cc1
inactive: all assays above

C=C(C)C(=O)OCC1CO1 (centres undefined)
inactive: all assays above

CCCCOCCOP(=O)(OCCOCCCC)OCCOCCCC
not listed: [2]
inactive: all other assays above

c1ccc(NNc2ccccc2)cc1
not listed: [2]
inactive: all other assays above

C1=Cc2cccc3cccc1c23
not listed: [2]
inactive: all other assays above

Cc1c(COC(=O)[C@@H]2[C@H](/C=C(\Cl)C(F)(F)F)C2(C)C)cccc1-c1ccccc1
23.8 µM (active) and inactive: [8]
not listed: [2]
inactive: all other assays above

O=[N+]([O-])c1cccc2ccccc12
not listed: [2]
inactive: all other assays above

CC(C)=CC1C(C(=O)OCc2coc(Cc3ccccc3)c2)C1(C)C (centres undefined)
active: [8] 48.6 µM
not listed: [2]
inactive: all other assays above

CCC(C)(C)c1ccc(O)cc1
not listed: [2]
inactive: all other assays above

CC(C)C(=O)OCC(C)(C)C(OC(=O)C(C)C)C(C)C (centres undefined)
not listed: [2]
inactive: all other assays above

Nc1ccc(Cl)c(Cl)c1
not listed: [2]
inactive: all other assays above

O=C(O)C(F)(F)C(F)(F)C(F)(F)C(F)(F)C(F)(F)C(F)(F)C(F)(F)F
not listed: [2]
inactive: all other assays above

CCN(CC)C(=O)SCc1ccc(Cl)cc1
not listed: [2]
inactive: all other assays above

Nc1c(Cl)cc([N+](=O)[O-])cc1Cl
inactive and 27.3 µM (active): [8]
not listed: [2]
inactive: all other assays above

Clc1nc(Cl)nc(Cl)n1
not listed: [2]
inactive: all other assays above

CNC(=O)N(C)c1nnc(C(C)(C)C)s1
inactive: all assays above

NC(=S)Nc1ccccc1
31.1 µM (active) and inactive: [8]
not listed: [2]
inactive: all other assays above

Cc1ccccc1[N+](=O)[O-]
not listed: [2]
inactive: all other assays above

COP(=O)(OC)OC
inactive: all assays above

CCN(CC)C(=O)/C(Cl)=C(\C)OP(=O)(OC)OC
not listed: [2]
inactive: all other assays above

CCN(N=O)C(N)=O
inactive: all assays above

CN(C)C(=O)Nc1ccc(Cl)cc1
not listed: [2]
inactive: all other assays above

Cc1cccc(N)c1N
not listed: [2]
inactive: all other assays above

OCC(O)CO
not listed: [2]
inactive: all other assays above

N#CC(Br)Br
not listed: [2]
inactive: all other assays above

C[C@]12CCC(=O)C(O)=C1CC[C@@H]1[C@@H]2CC[C@]2(C)C(=O)CC[C@@H]12
27.3 µM (active) and inactive: [8]
not listed: [2]
inactive: all other assays above

CCCCC(CC)COC(=O)c1ccc(C(=O)OCC(CC)CCCC)c(C(=O)OCC(CC)CCCC)c1 (centres undefined)
not listed: [2]
inactive: all other assays above

S=C1NCCN1
not listed: [2]
inactive: all other assays above

CC(C)(OOC(C)(C)c1ccccc1)c1ccccc1
not listed: [1] | [2]
inactive: all other assays above

C=C(C)[C@H]1Cc2c(ccc3c2O[C@@H]2COc4cc(OC)c(OC)cc4[C@@H]2C3=O)O1
active: [8] 34.8 nM and 770 nM and 10.6 nM
not listed: [1] | [2]
inactive: all other assays above
